The supplement of paper PMC10849652
The full data set covers some 7,900 targets. This sample favours those with a hit. About 0.6% of all pairs of compound and target were hits. A number with no mark means an inactive call.

Assays:
Assay in all cases: log2 fold change, soluble protein after heating vs DMSO (PISA); higher = thermal stabilisation; K562 cells, 10 uM, 30 min; active = over 0.2 and 3.5 SD of the protein, either way, in both replicates (recomputed)
[1] = compound: COC1=CC=C(C=C1)CN2C=CC3=C2C=C(C=C3)C(=O)NO
Summary of the method: (§1)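 Values are thermal stability changes relative to control samples and are taken from duplicates. They are stated as log2 fold changes. Before quantification by TMTpro 16plex LC-MS/MS with equalised channel sums, K562 cells at 2×10^6 cells/mL were treated with 10 μM compound for 30 min, heated in aliquots for 3 min across 48°C-58°C, pooled, extracted in PBS with 0.5% NP-40 at 4°C, and centrifuged at 21,000xg for 90 min to give the soluble supernatant.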

filanesib = compound: CON(C)C(=O)N1N=C(c2cc(F)ccc2F)S[C@@]1(CCCN)c1ccccc1 [filanesib]
Summary of the method: as §1

zotarolimus = compound: CO[C@H]1C[C@@H]2CC[C@@H](C)[C@@](O)(O2)C(=O)C(=O)N2CCCC[C@H]2C(=O)O[C@H]([C@H](C)C[C@@H]2CC[C@H](n3cnnn3)[C@H](OC)C2)CC(=O)[C@H](C)/C=C(\C)[C@@H](O)[C@@H](OC)C(=O)[C@H](C)C[C@H](C)/C=C/C=C/C=C/1C [zotarolimus]
Summary of the method: as §1

idasanutlin = compound: COc1cc(C(=O)O)ccc1NC(=O)[C@@H]1N[C@@H](CC(C)(C)C)[C@](C#N)(c2ccc(Cl)cc2F)[C@H]1c1cccc(Cl)c1F [idasanutlin]
Summary of the method: as §1

alisertib = compound: COc1cc(Nc2ncc3c(n2)-c2ccc(Cl)cc2C(c2c(F)cccc2OC)=NC3)ccc1C(=O)O [alisertib]
Summary of the method: as §1

[2] = compound: COc1cc2nc(-c3cc(F)ccc3O)nc(N[C@@H]3CNC[C@H]3C(C)(C)O)c2cc1OC
Summary of the method: as §1

gefitinib = compound: COc1cc2ncnc(Nc3ccc(F)c(Cl)c3)c2cc1OCCCN1CCOCC1 [gefitinib]
Summary of the method: as §1

[3] = compound: COc1cccc2cc(-c3nc([C@H]4CC[C@H](C(=O)O)CC4)n4ncnc(N)c34)[nH]c12
Summary of the method: as §1

lapatinib = compound: CS(=O)(=O)CCNCc1ccc(-c2ccc3ncnc(Nc4ccc(OCc5cccc(F)c5)c(Cl)c4)c3c2)o1 [lapatinib]
Summary of the method: as §1

pictilisib = compound: CS(=O)(=O)N1CCN(Cc2cc3nc(-c4cccc5[nH]ncc45)nc(N4CCOCC4)c3s2)CC1 [pictilisib]
Summary of the method: as §1

[4] = compound: CS(=O)(=O)c1ccc(-c2cnc(N)c(C(=O)Nc3ccccc3)n2)cc1
Summary of the method: as §1

crizotinib = compound: C[C@@H](Oc1cc(-c2cnn(C3CCNCC3)c2)cnc1N)c1c(Cl)ccc(F)c1Cl [crizotinib]
Summary of the method: as §1

[5] = compound: C[C@@H]1COCCN1C2=NC(=NC(=C2)C3(CC3)S(=O)(=O)C)C4=C5C=CNC5=CC=C4
Summary of the method: as §1

[6] = compound: C[C@H](C1=CC=C(C=C1)C(=O)NC2=C3C=CNC3=NC=C2)N
Summary of the method: as §1

duvelisib = compound: C[C@H](Nc1ncnc2nc[nH]c12)c1cc2cccc(Cl)c2c(=O)n1-c1ccccc1 [duvelisib]
Summary of the method: as §1

gandotinib = compound: Cc1cc(Nc2cc(CN3CCOCC3)c3nc(C)c(Cc4ccc(Cl)cc4F)n3n2)n[nH]1 [gandotinib]
Summary of the method: as §1

tozasertib = compound: Cc1cc(Nc2cc(N3CCN(C)CC3)nc(Sc3ccc(NC(=O)C4CC4)cc3)n2)n[nH]1 [tozasertib]
Summary of the method: as §1

[7] = compound: Cc1cc(SCc2sc(-c3ccc(C(F)(F)F)cc3)nc2C)ccc1OCC(=O)O
Summary of the method: as §1

doramapimod = compound: Cc1ccc(-n2nc(C(C)(C)C)cc2NC(=O)Nc2ccc(OCCN3CCOCC3)c3ccccc23)cc1 [doramapimod]
Summary of the method: as §1

ispinesib = compound: Cc1ccc(C(=O)N(CCCN)[C@@H](c2nc3cc(Cl)ccc3c(=O)n2Cc2ccccc2)C(C)C)cc1 [ispinesib]
Summary of the method: as §1

UniProt P22314, sequence (P22314 whole entry, looked up): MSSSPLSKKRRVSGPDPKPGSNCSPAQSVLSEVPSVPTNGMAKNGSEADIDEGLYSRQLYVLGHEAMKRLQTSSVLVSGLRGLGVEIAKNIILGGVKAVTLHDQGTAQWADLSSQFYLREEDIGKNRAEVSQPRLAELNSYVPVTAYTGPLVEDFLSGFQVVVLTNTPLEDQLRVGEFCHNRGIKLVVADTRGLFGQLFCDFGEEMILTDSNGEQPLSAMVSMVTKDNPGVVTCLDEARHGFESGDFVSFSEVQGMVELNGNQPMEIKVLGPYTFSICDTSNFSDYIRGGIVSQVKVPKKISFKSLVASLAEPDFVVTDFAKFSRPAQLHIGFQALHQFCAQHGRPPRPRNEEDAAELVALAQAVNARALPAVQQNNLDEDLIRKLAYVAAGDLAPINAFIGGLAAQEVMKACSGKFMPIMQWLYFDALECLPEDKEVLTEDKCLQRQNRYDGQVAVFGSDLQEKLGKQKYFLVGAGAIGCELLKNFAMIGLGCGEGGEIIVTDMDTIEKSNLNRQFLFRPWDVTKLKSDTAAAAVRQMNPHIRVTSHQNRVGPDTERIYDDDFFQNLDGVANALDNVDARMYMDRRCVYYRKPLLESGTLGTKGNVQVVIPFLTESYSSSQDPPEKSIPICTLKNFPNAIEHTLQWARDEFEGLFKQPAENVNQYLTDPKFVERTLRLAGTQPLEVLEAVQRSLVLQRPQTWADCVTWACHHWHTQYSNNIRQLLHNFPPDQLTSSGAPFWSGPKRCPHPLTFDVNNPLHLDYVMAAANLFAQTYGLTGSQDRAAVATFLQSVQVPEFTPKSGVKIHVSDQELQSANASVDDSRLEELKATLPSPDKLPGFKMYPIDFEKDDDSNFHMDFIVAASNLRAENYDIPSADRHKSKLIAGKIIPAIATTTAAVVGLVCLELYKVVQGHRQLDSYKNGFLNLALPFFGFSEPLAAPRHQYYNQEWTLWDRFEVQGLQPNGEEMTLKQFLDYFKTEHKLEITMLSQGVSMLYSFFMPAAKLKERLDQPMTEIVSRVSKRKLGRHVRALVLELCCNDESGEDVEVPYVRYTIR
UniProt Q9H270, sequence (Q9H270 whole entry, looked up): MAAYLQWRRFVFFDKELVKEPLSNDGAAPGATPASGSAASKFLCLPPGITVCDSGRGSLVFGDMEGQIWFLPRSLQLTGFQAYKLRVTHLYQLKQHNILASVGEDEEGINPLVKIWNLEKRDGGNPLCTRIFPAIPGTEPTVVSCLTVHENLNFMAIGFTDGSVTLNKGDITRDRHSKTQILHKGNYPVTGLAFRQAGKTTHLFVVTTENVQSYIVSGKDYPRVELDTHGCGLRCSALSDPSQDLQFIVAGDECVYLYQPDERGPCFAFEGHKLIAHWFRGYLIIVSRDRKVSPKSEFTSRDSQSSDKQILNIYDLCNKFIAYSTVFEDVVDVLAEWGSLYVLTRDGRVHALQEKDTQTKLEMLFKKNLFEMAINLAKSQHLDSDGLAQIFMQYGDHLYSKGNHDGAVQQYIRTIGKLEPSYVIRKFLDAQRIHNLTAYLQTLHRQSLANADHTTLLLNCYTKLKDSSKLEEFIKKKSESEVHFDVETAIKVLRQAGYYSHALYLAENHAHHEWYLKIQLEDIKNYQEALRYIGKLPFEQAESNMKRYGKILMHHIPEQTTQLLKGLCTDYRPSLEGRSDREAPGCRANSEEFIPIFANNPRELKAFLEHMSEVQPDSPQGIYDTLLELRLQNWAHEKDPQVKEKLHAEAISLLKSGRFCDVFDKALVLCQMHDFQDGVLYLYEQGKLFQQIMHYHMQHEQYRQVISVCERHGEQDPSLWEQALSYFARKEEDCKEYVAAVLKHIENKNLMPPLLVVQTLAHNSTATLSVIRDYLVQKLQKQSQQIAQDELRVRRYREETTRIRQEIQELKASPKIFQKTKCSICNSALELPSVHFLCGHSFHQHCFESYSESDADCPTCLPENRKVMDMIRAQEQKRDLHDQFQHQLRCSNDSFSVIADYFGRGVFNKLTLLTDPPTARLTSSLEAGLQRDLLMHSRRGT
UniProt Q9BV38, sequence (Q9BV38 whole entry, looked up): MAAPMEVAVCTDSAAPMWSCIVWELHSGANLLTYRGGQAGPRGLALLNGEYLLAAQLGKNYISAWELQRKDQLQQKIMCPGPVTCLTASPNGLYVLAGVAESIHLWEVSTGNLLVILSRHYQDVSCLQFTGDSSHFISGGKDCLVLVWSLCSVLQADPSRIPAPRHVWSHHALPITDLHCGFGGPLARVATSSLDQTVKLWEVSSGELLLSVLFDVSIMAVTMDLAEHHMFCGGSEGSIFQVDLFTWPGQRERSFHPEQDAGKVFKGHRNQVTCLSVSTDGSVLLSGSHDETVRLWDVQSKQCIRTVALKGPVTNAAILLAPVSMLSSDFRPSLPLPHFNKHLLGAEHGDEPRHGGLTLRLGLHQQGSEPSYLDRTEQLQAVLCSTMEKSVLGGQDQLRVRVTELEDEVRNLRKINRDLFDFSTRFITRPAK
UniProt Q7Z6J8, sequence (Q7Z6J8 whole entry, looked up): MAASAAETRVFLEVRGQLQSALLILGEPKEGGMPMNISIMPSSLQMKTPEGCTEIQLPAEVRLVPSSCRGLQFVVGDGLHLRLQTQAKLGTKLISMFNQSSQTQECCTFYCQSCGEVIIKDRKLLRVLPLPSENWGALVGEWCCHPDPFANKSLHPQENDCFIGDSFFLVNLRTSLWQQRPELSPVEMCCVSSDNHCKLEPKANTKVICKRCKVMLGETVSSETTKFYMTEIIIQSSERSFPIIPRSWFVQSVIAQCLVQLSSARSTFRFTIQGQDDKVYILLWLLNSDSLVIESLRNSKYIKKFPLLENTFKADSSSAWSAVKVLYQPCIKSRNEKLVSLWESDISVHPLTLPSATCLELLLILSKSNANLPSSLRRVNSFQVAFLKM
UniProt P28908, sequence (P28908 whole entry, looked up): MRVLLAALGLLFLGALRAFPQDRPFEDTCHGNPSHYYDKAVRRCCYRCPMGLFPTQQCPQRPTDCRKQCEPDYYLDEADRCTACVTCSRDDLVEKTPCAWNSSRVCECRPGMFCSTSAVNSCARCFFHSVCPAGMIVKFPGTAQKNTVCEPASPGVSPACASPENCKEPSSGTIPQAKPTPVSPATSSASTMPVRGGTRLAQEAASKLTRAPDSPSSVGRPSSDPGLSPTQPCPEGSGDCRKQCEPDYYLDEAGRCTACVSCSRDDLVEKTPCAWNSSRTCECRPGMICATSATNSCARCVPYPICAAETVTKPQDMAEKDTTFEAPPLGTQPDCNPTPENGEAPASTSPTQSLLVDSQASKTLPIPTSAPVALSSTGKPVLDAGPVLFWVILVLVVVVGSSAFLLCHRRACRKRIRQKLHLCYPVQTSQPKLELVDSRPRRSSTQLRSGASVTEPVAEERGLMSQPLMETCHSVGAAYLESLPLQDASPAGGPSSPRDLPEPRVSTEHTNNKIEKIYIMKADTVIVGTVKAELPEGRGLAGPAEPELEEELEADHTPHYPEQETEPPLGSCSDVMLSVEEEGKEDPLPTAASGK
UniProt Q9Y5K5, sequence (Q9Y5K5 whole entry, looked up): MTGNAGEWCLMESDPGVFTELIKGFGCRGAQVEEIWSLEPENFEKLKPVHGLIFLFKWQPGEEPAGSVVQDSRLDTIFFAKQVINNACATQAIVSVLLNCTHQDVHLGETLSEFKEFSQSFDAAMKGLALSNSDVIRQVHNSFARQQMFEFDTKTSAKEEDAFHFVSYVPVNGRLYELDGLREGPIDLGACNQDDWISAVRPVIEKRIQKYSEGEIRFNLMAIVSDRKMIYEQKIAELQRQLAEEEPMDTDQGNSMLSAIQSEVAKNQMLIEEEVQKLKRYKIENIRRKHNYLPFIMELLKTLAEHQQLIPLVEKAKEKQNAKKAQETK
UniProt P57081, sequence (P57081 whole entry, looked up): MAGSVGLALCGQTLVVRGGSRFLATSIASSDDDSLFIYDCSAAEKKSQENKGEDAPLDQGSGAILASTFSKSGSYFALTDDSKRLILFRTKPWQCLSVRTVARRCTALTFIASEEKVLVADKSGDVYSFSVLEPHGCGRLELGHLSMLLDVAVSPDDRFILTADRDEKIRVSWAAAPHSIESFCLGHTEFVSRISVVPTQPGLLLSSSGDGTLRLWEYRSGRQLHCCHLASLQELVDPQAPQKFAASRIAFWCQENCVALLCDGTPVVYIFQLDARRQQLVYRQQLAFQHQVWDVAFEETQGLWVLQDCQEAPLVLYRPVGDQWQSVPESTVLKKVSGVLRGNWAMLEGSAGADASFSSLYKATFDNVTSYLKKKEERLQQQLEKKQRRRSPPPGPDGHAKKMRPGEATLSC
UniProt Q5VIR6, sequence (Q5VIR6 whole entry, looked up): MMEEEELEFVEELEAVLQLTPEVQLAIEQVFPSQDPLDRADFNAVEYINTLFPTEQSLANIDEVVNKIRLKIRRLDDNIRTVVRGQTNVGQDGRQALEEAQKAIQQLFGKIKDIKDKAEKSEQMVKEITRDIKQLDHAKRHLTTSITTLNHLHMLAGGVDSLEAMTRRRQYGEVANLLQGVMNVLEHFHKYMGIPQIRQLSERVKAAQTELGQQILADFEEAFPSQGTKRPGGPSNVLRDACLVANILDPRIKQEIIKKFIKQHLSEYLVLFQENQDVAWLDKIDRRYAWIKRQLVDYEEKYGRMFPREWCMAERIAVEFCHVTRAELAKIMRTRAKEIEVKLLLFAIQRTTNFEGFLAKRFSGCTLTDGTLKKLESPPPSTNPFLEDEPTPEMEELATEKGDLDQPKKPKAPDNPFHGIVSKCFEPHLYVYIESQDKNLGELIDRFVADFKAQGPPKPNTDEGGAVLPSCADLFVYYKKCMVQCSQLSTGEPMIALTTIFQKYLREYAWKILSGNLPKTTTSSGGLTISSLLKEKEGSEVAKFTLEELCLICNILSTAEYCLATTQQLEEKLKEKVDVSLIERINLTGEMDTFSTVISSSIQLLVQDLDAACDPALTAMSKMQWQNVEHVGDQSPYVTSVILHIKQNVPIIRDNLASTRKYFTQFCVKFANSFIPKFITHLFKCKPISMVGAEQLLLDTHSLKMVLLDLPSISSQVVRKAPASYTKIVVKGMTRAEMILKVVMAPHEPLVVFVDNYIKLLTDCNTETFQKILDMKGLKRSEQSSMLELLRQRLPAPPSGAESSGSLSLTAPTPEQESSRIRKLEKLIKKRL

| Target | log2 fold change [1] | log2 fold change (filanesib) | log2 fold change (zotarolimus) | log2 fold change (idasanutlin) | log2 fold change (alisertib) | log2 fold change [2] | log2 fold change (gefitinib) | log2 fold change [3] | log2 fold change (lapatinib) | log2 fold change (pictilisib) | log2 fold change [4] | log2 fold change (crizotinib) | log2 fold change [5] | log2 fold change [6] | log2 fold change (duvelisib) | log2 fold change (gandotinib) | log2 fold change (tozasertib) | log2 fold change [7] | log2 fold change (doramapimod) | log2 fold change (ispinesib) |
| --- | --- | --- | --- | --- | --- | --- | --- | --- | --- | --- | --- | --- | --- | --- | --- | --- | --- | --- | --- | --- |
| UCHL5 (UniProt Q9Y5K5) | 0.023 | -0.035 | 0.026 | -0.044 | -0.048 | 0.04 | 0.008 | -0.031 | -0.023 | 0.012 | 0.023 | -0.066 | 0 | -0.005 | -0.006 | -0.116 | 0.036 | 0.064 | -0.015 | -0.056 |
| VPS11 (UniProt Q9H270) | -0.019 | -0.038 | 0.053 | -0.063 | -0.022 | -0.032 | -0.005 | -0.041 | -0.045 | -0.013 | 0.009 | -0.373 (active) | -0.039 | 0.054 | -0.016 | -0.111 | 0.034 | 0.095 | -0.029 | -0.226 |
| VPS53 isoform 4 (UniProt Q5VIR6) | 0.015 | -0.008 | 0.095 | -0.048 | 0.01 | 0.089 | 0.025 | 0.003 | 0.012 | -0.066 | 0.087 | -0.095 | -0.004 | 0.006 | -0.033 | 0 | 0.061 | 0.059 | 0.036 | -0.113 |
| WDR18 (UniProt Q9BV38) | -0.04 | 0.02 | -0.024 | 0.039 | -0.041 | 0.056 | 0.024 | 0.035 | 0.005 | -0.004 | -0.023 | -0.008 | -0.022 | -0.102 | -0.012 | -0.021 | 0.022 | -0.009 | 0.026 | 0.027 |
| TMEM189-UBE2V1 (UniProt I3L0A0) | -0.034 | -0.051 | -0.049 | -0.024 | -0.105 | -0.048 | -0.034 | 0.112 | 0.011 | -0.026 | 0.063 | 0.022 | 0.051 | 0.051 | 0.042 | 0.007 | -0.009 | -0.034 | 0.021 | 0.071 |
| TRIP10 isoform 2 (UniProt Q15642) | -0.032 | -0.213 | 0.013 | 0.128 | -0.029 | 0.109 | 0.062 | -0.09 | -0.083 | 0.06 | 0.132 | 0.056 | -0.007 | 0.108 | 0.001 | 0.147 | 0.101 | -0.089 | -0.035 | 0.309 |
| VPS8 (UniProt Q8N3P4) | 0.092 | 0.001 | 0.043 | -0.03 | 0.133 | 0.01 | 0.076 | -0.025 | 0.046 | 0.055 | 0.024 | -0.12 | 0.016 | 0.127 | 0.038 | -0.097 | 0.065 | 0.083 | 0 | -0.154 |
| TP53BP1 isoform 2 (UniProt Q12888) | 0.006 | 0.059 | 0.054 | 0.04 | 0.046 | -0.089 | -0.014 | -0.041 | 0.028 | 0 | 0.025 | 0.076 | -0.001 | 0.018 | -0.025 | -0.053 | 0.205 | 0.066 | 0.036 | 0.002 |
| UBA1 (UniProt P22314) | 0.029 | -0.077 | -0.021 | -0.014 | 0.05 | 0.047 | 0.05 | -0.053 | -0.06 | -0.019 | 0.127 | -0.338 | 0.091 | 0.017 | -0.014 | -0.068 | 0.066 | 0.148 | -0.031 | -0.11 |
| UBE3D (UniProt Q7Z6J8) | -0.005 | 0.08 | -0.033 | -0.009 | -0.088 | -0.022 | 0.035 | 0.009 | -0.069 | 0.139 | 0.002 | 0.053 | 0.128 | -0.067 | 0.016 | -0.147 | 0.076 | -0.052 | -0.01 | -0.024 |
| TNFRSF8 (UniProt P28908) | 0.019 | 0.11 | -0.019 | 0.04 | -0.011 | 0.074 | 0.067 | 0 | 0.003 | 0.047 | 0.051 | 0.15 | 0.009 | -0.073 | 0.027 | 0.012 | -0.05 | -0.063 | -0.011 | 0.029 |
| USP14 (UniProt P54578) | 0.023 | -0.035 | 0.04 | -0.051 | -0.057 | -0.008 | 0.007 | -0.043 | 0.031 | 0.026 | 0.006 | -0.023 | 0.082 | -0.037 | 0.067 | -0.078 | -0.002 | 0.076 | 0.002 | 0.017 |
| WDR7 (UniProt Q9Y4E6) | -0.04 | 0.084 | 0.045 | -0.016 | -0.076 | -0.102 | -0.027 | -0.074 | 0.003 | -0.097 | 0.025 | 0.024 | -0.029 | -0.096 | 0.042 | -0.009 | -0.003 | 0.08 | 0.065 | -0.075 |
| WDR4 (UniProt P57081) | 0.017 | -0.022 | 0.004 | -0.096 | -0.059 | -0.058 | -0.01 | 0.049 | 0.206 | 0.131 | 0.085 | -0.038 | -0.024 | -0.121 | 0.014 | 0.049 | -0.007 | 0.017 | 0.023 | 0.075 |
| VPS33A (UniProt Q96AX1) | 0.018 | -0.096 | 0.033 | -0.039 | -0.037 | 0.014 | -0.033 | -0.039 | 0.015 | -0.083 | -0.031 | -0.218 | 0.014 | 0.043 | 0.029 | -0.091 | 0.036 | 0.049 | -0.017 | -0.154 |
| UBC (UniProt P0CG48) | -0.064 | 0.09 | 0.048 | 0 | -0.002 | 0.06 | 0.038 | 0.018 | -0.101 | 0.008 | -0.003 | 0.208 | 0.05 | 0.064 | 0.075 | 0.014 | 0.009 | -0.009 | 0.035 | 0.091 |
